According to PubChem BioAssay:
Potency and affinity values are given separately. Results filed as inconclusive are left out. Calls of active or inactive are those of the source. Unless noted, no rule for the calls is given here.

Legend:
[1] = RMG-1 ovarian cancer cell viability loss – cherry-pick, dose response (AID 687029;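 active = signal drop whose fitted half-maximal concentration is at most twice the top valid dose, in every test run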;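 also: cells exposed to compound for 96 hours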)
[2] = IOSE-T80 viability loss, PAX8-independent line – cell-based, cherry-pick, selectivity assay for PAX8 inhibitor project, dose response (AID 687032;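 active = fitted half-maximal concentration for viability loss no higher than twice the top valid dose, in every repeat run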;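 also: cells exposed to compound for 96 h before reading; 0% = neutral control wells and -100% = 2 µM mitoxantrone kill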)
[3] = CMV-driven luciferase expression suppression in HEK293 – cell-based, luminescence, dry powder, counter-screen for Pax8 inhibitor project, dose response (AID 743020;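 active = signal-lowering compounds whose fitted half-maximal concentration is at or below twice the top tested dose in every run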;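 also: HEK293 cells stably expressing the CMV luciferase reporter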)
[4] = general cell-killing toxicity readout – plate reader, dry powder samples, cytotoxicity control for PAX8 inhibitor project, dose response (AID 743021)
[5] = IGROV1 cell killing – plate reader, dry powder samples, PAX8 inhibitor project, dose response (AID 743043);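 also: more negative means fewer viable cells or more cytotoxicity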
[6] = OVCAR-3 cell viability loss – plate reader, dry powder samples, PAX8 inhibitor project, dose response (AID 743044); conditions: max activity: at 35 µM, stronger effect = lower value unless noted
[7] = toxicity toward immortalized ovarian surface epithelium – cell-based, plate reader, dry powder samples, cytotoxicity control for PAX8 inhibitor project, dose response (AID 743045);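 also: 0% = neutral control median and -100% = positive control median; more negative values mean more cell killing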
[8] = A2780 cell killing – plate reader, dry powder samples, cytotoxicity control, dose response (AID 743046);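 also: 0% = neutral control wells and -100% = cytotoxic reference compound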
[9] = OVCAR8 cell viability loss – plate reader, dry powder samples, PAX8 project, dose response (AID 743197)

Measured: max activity

C[C@H](O)C#Cc1ccc2c(c1)O[C@@H](CN(C)Cc1ccc(-c3ccccc3)cc1)[C@@H](C)CN([C@@H](C)CO)S2(=O)=O
inactive: [1] | [2] | [3] | [4] | [5] | [6] -22.5% | [7] | [8]

COc1cccc(S(=O)(=O)N(C)C[C@@H]2Oc3cc(C4=CCCCC4)ccc3S(=O)(=O)N([C@@H](C)CO)C[C@H]2C)c1
inactive: [1] | [2] | [3] | [4] | [5] | [6] -34.5% [at 0.5 µM, stronger effect = lower value] | [7] | [8]

COc1ccc(CN(C)C[C@@H]2OCCCC[C@H](C)Oc3ccc(NC(=O)Nc4cccc5ccccc45)cc3C(=O)N([C@H](C)CO)C[C@H]2C)cc1
inactive: [1] | [2] | [3] | [4] | [5] | [6] -16.9% | [7] | [8]

C[C@@H]1CN([C@@H](C)CO)C(=O)c2cc(NC(=O)Nc3ccc(C(F)(F)F)cc3)ccc2O[C@@H](C)CCCCO[C@@H]1CN(C)Cc1ccccc1
inactive: [1] | [2] | [3] | [4] | [5] | [6] -20.5% [at 16 µM, stronger effect = lower value] | [7] | [8]

C[C@@H]1CN([C@@H](C)CO)C(=O)Cc2cc(NC(=O)Nc3ccc(C(F)(F)F)cc3)ccc2O[C@H]1CN(C)Cc1ccc(Oc2ccccc2)cc1
inactive: [1] | [2] | [3] | [4] | [5] | [6] -19.5% | [7] | [8]

Cc1cccc(-c2ccc([C@H]3[C@@H](CO)N4CCCCN(S(=O)(=O)c5cccc(C)c5)C[C@@H]34)cc2)c1
inactive: [1] | [2] | [3] | [4] | [5] | [6] -13.6% | [7] | [8]

CCCC#Cc1ccc2c(c1)O[C@H](CN(C)Cc1ccccc1)[C@@H](C)CN([C@H](C)CO)S2(=O)=O
inactive: [1] | [2] | [3] | [4] | [5] | [6] 7.94% [at 1 µM, stronger effect = lower value] | [7] | [8]

C[C@H]1CCCCO[C@H](CN(C)C(=O)Nc2ccc(F)cc2)[C@@H](C)CN([C@@H](C)CO)C(=O)c2cc(NC(=O)Nc3ccc(C(F)(F)F)cc3)ccc2O1
inactive: [1] | [2] | [3] | [4] | [5] | [6] 8.44% [at 16 µM, stronger effect = lower value] | [7] | [8]

C[C@@H]1CCCCO[C@@H](CN(C)Cc2ccc(Cl)c(Cl)c2)[C@H](C)CN([C@@H](C)CO)C(=O)c2cc(NS(=O)(=O)c3ccc(Cl)cc3)ccc2O1
inactive: [1] | [2] | [3] | [4] | [5] | [6] 10.4% [at 0.5 µM, stronger effect = lower value] | [7] | [8]

N#Cc1cccc(-c2ccc3c(c2)[C@@H]2[C@@H](CCN2C(=O)C2CCCCC2)[C@@H](CO)N3)c1
inactive: [1] | [2] | [3] | [4] | [5] | [6] 11.5% [at 16 µM, stronger effect = lower value] | [7] | [8]

CCCC#Cc1ccc([C@H]2[C@H]3CN(S(=O)(=O)Cc4ccccc4)CCCCN3[C@H]2CO)cc1
inactive: [1] | [2] | [3] | [4] | [5] | [6] -34.3% | [7] | [8]

CN1c2ccc(C3=CCCCC3)cc2[C@H]2[C@H](CCN2C(=O)NC2CCCCC2)[C@@H]1CO
inactive: [1] | [2] | [3] | [4] | [5] | [6] 17.4% [at 0.56 µM, stronger effect = lower value] | [7] | [8]

Cc1ccc(S(=O)(=O)Nc2ccc3c(c2)C(=O)N([C@@H](C)CO)C[C@H](C)[C@@H](CN(C)Cc2ccc(Cl)c(Cl)c2)OCCCC[C@@H](C)O3)cc1
inactive: [1] | [2] | [3] | [4] | [5] | [6] -5.1% [at 16 µM, stronger effect = lower value] | [7] | [8]

C[C@@H]1CCCCO[C@@H](CN(C)C(=O)Nc2ccc(C(F)(F)F)cc2)[C@H](C)CN([C@H](C)CO)C(=O)c2cc(NS(=O)(=O)c3ccccc3)ccc2O1
inactive: [1] | [2] | [3] | [4] | [5] | [6] 50.6% [at 8 µM, stronger effect = lower value] | [7] | [8]

COc1ccc(S(=O)(=O)Nc2ccc3c(c2)C(=O)N([C@H](C)CO)C[C@@H](C)[C@H](CN(C)S(=O)(=O)c2ccc(F)cc2)OCCCC[C@H](C)O3)cc1
inactive: [1] | [2] | [3] | [4] | [5] | [6] -24.5% | [7] | [8]

Cc1ccc(S(=O)(=O)Nc2ccc3c(c2)C(=O)N([C@@H](C)CO)C[C@H](C)[C@H](CN(C)Cc2ccc(C(F)(F)F)cc2)OCCCC[C@@H](C)O3)cc1
inactive: [1] | [2] | [3] | [4] | [5] | [6] 9.21% | [7] | [8]

COc1cccc(S(=O)(=O)Nc2ccc3c(c2)[C@H]2C[C@H](CC(=O)NCc4ccccc4F)O[C@H](CO)[C@H]2O3)c1
inactive: [1] | [2] | [3] | [4] | [5] | [6] 44.6% [at 0.5 µM, stronger effect = lower value] | [7] | [8]

C[C@H](CO)N1C[C@H](C)[C@H](CN(C)Cc2ccc(C(F)(F)F)cc2)Oc2ccc(NS(=O)(=O)c3ccc(F)cc3)cc2CC1=O
inactive: [1] | [2] | [3] | [4] | [5] | [6] 12.3% [at 16 µM, stronger effect = lower value] | [7] | [8]

C[C@H]1CN([C@@H](C)CO)C(=O)c2c(c3ccccc3n2C)-c2ccccc2CO[C@H]1CN(C)S(=O)(=O)c1ccc(C(F)(F)F)cc1
inactive: [1] | [2] | [3] | [4] | [5] | [6] -24.4% | [7] | [8]

C[C@@H]1CCCCO[C@@H](CN(C)S(=O)(=O)c2cccs2)[C@H](C)CN([C@H](C)CO)C(=O)c2cc(NC(=O)Nc3ccc(C(F)(F)F)cc3)ccc2O1
inactive: [1] | [2] | [3] | [4] | [5] | [6] 9.36% [at 2.1 µM, stronger effect = lower value] | [7] | [8]

CC(C)CC#Cc1ccc2c(c1)O[C@@H](CN(C)S(=O)(=O)c1ccc(F)cc1)[C@H](C)CN([C@@H](C)CO)S2(=O)=O
inactive: [1] | [2] | [3] | [4] | [5] | [6] 21.6% [at 4.2 µM, stronger effect = lower value] | [7] | [8]

O=C(C[C@H]1C[C@@H]2c3cc(NS(=O)(=O)c4ccc(F)cc4)ccc3O[C@@H]2[C@@H](CO)O1)NCc1ccc(-c2ccccc2)cc1
inactive: [1] | [2] | [3] | [4] | [5] | [6] -28.3% | [7] | [8]

C[C@@H]1CN([C@@H](C)CO)C(=O)c2cc(NS(=O)(=O)c3ccc(F)cc3)ccc2O[C@@H]1CN(C)Cc1ccc(C(F)(F)F)cc1
inactive: [1] | [2] | [3] | [4] | [5] | [6] -27.7% | [7] | [8]

C[C@H](CO)N1C[C@H](C)[C@H](CN(C)C(=O)c2ccccc2)OCCCC[C@H](C)Oc2ccc(NC(=O)Nc3ccc(C(F)(F)F)cc3)cc2C1=O
inactive: [1] | [2] | [3] | [4] | [5] | [6] 16.6% [at 0.5 µM, stronger effect = lower value] | [7] | [8]

O=C(Nc1cccc(F)c1)N1CCCCN2[C@@H](CO)[C@@H](c3ccc(-c4ccncc4)cc3)[C@@H]2C1
inactive: [1] | [2] | [3] | [4] | [5] | [6] 12.6% [at 1 µM, stronger effect = lower value] | [7] | [8]

C[C@@H]1CCCCO[C@H](CN(C)Cc2ccc3c(c2)OCO3)[C@@H](C)CN([C@@H](C)CO)C(=O)c2cc(NS(=O)(=O)c3ccc(Cl)cc3)ccc2O1
inactive: [1] | [2] | [3] | [4] | [5] | [6] -40.7% [at 16 µM, stronger effect = lower value] | [7] | [8]

C[C@@H]1CN([C@H](C)CO)C(=O)c2cc(NS(=O)(=O)c3ccccc3)ccc2O[C@@H](C)CCCCO[C@H]1CN(C)Cc1ccc(Cl)c(Cl)c1
inactive: [1] | [2] | [3] | [4] | [5] | [6] 22% [at 0.5 µM, stronger effect = lower value] | [7] | [8]

Cc1ccc(S(=O)(=O)N(C)C[C@H]2OCCCC[C@H](C)Oc3ccc(NS(=O)(=O)c4ccc(Cl)cc4)cc3C(=O)N([C@@H](C)CO)C[C@@H]2C)cc1
inactive: [1] | [2] | [3] | [4] | [5] | [6] 10.8% [at 2.1 µM, stronger effect = lower value] | [7] | [8]

C[C@H]1CN([C@@H](C)CO)C(=O)c2ccccc2-c2ccccc2CO[C@H]1CN(C)S(=O)(=O)c1ccc(C(F)(F)F)cc1
inactive: [1] | [2] | [3] | [4] | [5] | [6] 11.8% [at 4.2 µM, stronger effect = lower value] | [7] | [8] | [9]

C[C@@H]1CCCCO[C@H](CN(C)Cc2ccc(Cl)c(Cl)c2)[C@H](C)CN([C@@H](C)CO)C(=O)c2cc(NC(=O)Nc3ccc(F)cc3)ccc2O1
inactive: [1] | [2] | [3] | [4] | [5] | [6] 22.7% [at 8 µM, stronger effect = lower value] | [7] | [8]
